In PubChem BioAssay one finds composite z-score and z-score data, which are given here for 16 molecules.

SMILES strings stand for the structures. Active and inactive are the calls of the source.

Experiment [1] in a line: small molecules captured by biotinylated probe aFSTL3 – biochemical, small-molecule microarray, fluorescence 635/667, stem cell growth factor project, primary screen (AID 1064).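 Note: measures binding of the biotinylated anti-FSTL3 antibody to printed compounds.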 The following applies: higher = more signal.
The nature of experiment [2]: binders from COS7 lysate, DM2A8 probe, primary screen, torsin A project, cell lysate, small-molecule microarray, fluorescence 635/667 (AID 1065). The following applies: higher = more signal, COS7 lysate expressing mutant human TOR1A.
Experiment [3] can be described thus: small molecules captured by biotinylated probe aFGF2 – biochemical, small-molecule microarray, fluorescence 635/667, stem cell growth factor project, primary screen (AID 1067).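 Note: measures binding of biotinylated aFGF2 protein to printed compounds on slides; z-score merges feature fluorescence and signal-to-noise across triplicate slides.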 The settings on record: higher = more signal.
Experiment [4] is described as follows: small molecules captured by biotinylated probe aFGF10 – biochemical, small-molecule microarray, fluorescence 635/667, stem cell growth factor project, primary screen (AID 1071).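 Note: score merges 667 nm spot intensity and signal to noise from triplicate slides.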 The following applies: higher = more signal.
The target of experiment [5] is Neurogenic locus notch homolog protein 2 (Homo sapiens) (UniProt Q04721). The experiment is described as follows: small molecules binding Notch2 protein – biochemical, small-molecule microarray, 635 nm fluorescence, stem cell growth factors, primary screen (AID 1073). The settings on record: higher = more signal.
For experiment [6], the target named is Pro-neuregulin-1, membrane-bound isoform (Homo sapiens) (UniProt Q02297). The experiment is described as follows: small molecules binding neuregulin-1 protein – biochemical, small-molecule microarray, fluorescence 635/667, psychiatric disease protein project, primary screen (AID 1075).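 Note: score combines 667 nm spot fluorescence with signal to noise.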 The settings on record: NRG1 binding, 635 nm fluorescence, higher = more signal.

In experiment [7] the test system is Neuregulin-1 EGF-like domain. Nature of the experiment: small molecules binding NRG1 EGF domain – biochemical, small-molecule microarray, 635 nm fluorescence, primary screen (AID 1081).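 Note: binding of the protein to compounds printed on small-molecule microarray slides.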 The following applies: higher = more signal.
Experiment [8] can be described thus: FRG1 expression reporter modulators in myotubes – cell-based, C2C12 myotubes, firefly/Renilla luciferase, luminescence, FRG1 inhibition for FSHD, primary screen (AID 1084). The settings on record: FRG1 promoter luciferase, higher = more signal, called active from +8 up or from −8 down.
Experiment [9] is described as follows: small molecules captured by biotinylated probe aFST – biochemical, small-molecule microarray, fluorescence 635/667, stem cell growth factor project, primary screen (AID 1086).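 Note: score merges 667 nm fluorescence with signal-to-noise of each printed compound spot.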 The settings on record: higher = more signal.
The nature of experiment [10]: binders of probe aHhip on microarray, primary screen, stem cell growth factor project, biochemical, small-molecule microarray, fluorescence 635/667 (AID 1087).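 Note: score merges spot fluorescence at 667nm with spot signal to noise ratio.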 The settings on record: higher = more signal.

Chain of Neurogenic locus notch homolog protein 2 (Homo sapiens) (Q04721 whole entry, looked up, canonical isoform): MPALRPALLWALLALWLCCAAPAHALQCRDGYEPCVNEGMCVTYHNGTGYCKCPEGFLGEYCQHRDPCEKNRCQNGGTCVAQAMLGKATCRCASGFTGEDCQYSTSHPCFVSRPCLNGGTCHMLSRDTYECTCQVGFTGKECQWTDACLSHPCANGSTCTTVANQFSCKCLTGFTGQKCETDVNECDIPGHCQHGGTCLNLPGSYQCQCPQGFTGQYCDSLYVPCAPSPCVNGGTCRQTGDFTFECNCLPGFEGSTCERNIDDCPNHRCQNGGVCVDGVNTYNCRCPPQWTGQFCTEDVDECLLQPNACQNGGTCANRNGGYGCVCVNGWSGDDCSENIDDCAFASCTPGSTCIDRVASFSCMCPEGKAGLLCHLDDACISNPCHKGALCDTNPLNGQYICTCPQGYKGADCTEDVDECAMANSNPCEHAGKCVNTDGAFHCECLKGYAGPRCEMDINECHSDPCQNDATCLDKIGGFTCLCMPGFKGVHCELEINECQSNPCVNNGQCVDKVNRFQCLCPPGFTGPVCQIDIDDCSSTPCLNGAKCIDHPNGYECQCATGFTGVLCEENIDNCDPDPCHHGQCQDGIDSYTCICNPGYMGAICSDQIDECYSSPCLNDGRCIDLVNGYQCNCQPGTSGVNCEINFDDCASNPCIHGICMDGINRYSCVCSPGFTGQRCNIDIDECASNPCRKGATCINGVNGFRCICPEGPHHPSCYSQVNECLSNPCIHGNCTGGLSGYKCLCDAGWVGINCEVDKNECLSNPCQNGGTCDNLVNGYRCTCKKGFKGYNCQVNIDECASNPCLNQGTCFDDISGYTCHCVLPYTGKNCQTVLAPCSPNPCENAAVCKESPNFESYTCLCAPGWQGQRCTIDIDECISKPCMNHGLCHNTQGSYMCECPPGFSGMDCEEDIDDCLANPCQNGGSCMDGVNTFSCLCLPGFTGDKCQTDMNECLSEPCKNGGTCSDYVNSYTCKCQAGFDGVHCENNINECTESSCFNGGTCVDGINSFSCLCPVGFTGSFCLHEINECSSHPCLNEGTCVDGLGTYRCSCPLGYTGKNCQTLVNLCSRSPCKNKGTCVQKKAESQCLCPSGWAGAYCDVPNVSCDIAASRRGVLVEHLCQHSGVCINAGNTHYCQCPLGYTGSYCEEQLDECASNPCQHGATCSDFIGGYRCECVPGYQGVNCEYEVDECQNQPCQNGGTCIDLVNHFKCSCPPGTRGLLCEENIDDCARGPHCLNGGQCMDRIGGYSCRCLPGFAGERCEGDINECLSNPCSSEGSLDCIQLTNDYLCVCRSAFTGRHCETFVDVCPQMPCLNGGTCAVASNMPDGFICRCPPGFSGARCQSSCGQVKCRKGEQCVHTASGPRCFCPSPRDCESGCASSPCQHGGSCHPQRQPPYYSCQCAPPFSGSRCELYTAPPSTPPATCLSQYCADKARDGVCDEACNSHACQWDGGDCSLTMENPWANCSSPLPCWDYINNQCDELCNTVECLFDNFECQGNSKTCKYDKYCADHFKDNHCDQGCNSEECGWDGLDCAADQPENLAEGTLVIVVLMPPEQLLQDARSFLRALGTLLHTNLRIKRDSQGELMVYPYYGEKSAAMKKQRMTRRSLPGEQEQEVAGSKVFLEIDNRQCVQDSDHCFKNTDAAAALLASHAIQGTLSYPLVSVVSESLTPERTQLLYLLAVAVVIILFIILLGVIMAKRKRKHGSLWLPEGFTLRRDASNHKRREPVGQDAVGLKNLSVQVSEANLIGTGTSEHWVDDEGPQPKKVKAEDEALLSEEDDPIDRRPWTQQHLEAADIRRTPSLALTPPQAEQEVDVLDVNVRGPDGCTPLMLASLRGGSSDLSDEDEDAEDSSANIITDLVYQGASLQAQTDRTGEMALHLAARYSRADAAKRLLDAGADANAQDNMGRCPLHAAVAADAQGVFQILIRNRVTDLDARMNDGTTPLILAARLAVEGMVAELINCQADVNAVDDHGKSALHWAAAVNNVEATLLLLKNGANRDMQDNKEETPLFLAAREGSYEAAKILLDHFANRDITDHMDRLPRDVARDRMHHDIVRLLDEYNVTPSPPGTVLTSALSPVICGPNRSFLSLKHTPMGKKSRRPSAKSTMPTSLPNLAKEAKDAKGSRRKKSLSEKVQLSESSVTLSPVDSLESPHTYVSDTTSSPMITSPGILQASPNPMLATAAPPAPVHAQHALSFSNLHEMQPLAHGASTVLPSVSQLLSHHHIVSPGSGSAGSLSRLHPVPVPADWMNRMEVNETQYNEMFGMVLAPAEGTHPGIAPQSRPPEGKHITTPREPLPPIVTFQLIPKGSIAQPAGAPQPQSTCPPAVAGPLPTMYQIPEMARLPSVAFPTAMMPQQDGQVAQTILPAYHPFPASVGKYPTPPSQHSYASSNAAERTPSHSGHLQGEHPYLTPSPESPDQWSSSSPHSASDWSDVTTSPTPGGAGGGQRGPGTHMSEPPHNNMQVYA
Chain of Pro-neuregulin-1, membrane-bound isoform (Homo sapiens) (Q02297 whole entry, looked up, canonical isoform): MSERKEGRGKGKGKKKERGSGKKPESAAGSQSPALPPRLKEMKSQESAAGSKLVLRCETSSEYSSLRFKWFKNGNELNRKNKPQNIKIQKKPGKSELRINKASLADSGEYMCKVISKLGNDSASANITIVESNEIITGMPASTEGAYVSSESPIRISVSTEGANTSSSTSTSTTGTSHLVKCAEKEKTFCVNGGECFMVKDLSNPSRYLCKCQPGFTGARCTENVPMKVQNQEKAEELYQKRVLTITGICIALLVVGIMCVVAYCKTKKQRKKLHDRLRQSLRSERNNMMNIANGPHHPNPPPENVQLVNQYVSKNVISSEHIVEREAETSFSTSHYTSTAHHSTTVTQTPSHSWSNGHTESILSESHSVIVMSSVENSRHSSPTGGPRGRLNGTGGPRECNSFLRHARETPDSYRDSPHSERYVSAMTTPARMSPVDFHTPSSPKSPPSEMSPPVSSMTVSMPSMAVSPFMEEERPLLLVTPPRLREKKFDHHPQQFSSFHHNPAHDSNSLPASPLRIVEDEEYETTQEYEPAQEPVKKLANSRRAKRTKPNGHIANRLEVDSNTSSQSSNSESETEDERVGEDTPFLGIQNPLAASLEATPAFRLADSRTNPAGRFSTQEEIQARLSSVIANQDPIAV

On to `COc1ccc(O[C@H]2C=C[C@@H](c3ccccc3)O[C@@H]2CON=C2[C@H]3CCn4c(=O)n(-c5ccccc5)c(=O)n4[C@H]3[C@H](O)[C@@H]3O[C@H]23)cc1`, for which the composite z-score in [1] was -0.135; in experiment [2], 0.451; in [3] it was -0.0973; in experiment [4], 0.372; in experiment [5] it was 1.24; in experiment [6] it was 0.238. Moreover, the composite z-score in experiment [7] is 0.63; in experiment [9] it was 0.358; in experiment [10], 0.197. The z-score in experiment [8] was -0.243 (inactive).
With `COC(=O)CC=C[C@@H](C)[C@@H]1C=C[C@H](O)[C@@H](CO)O1`, the composite z-score in experiment [1] was -0.202; in [2], 0.124; in experiment [3], -0.106; in experiment [4], 0.376; in [5], 0.432; in experiment [6] it was -0.196. Also, the composite z-score in experiment [7] is -0.0778; in experiment [9], 0.225; in experiment [10], -0.176. Further, the z-score in experiment [8] is -0.163 (inactive).
As to `COC(=O)[C@H](C)NC(=O)CCC1CC(OC(=O)NCc2ccc3c(c2)OCO3)CC2(CCCC(COC(=O)NCC(c3ccccc3)c3ccccc3)O2)O1` (stereo not given in full), the composite z-score in experiment [1] was -0.686; in experiment [2] it was 0.7; in experiment [3], -0.0541; in experiment [4], 1.17; in [5] it was 0.994; in experiment [6], 0.682. Besides, the composite z-score stood at 1.28 in experiment [7], 0.132 in experiment [9] and 0.0201 in [10]. The z-score in [8] is 2.96 (inactive).
On to `COC(=O)[C@H]1O[C@@H](c2c(OC)c(OC)c(C)c(OC)c2OC)[C@H](C)[C@@H](O)[C@H]1C`, for which the composite z-score was -0.341 in [1]; 0.499 in [2]; 0.0066 in experiment [3]; 0.915 in experiment [4]; 1.06 in experiment [5]; 0.368 in experiment [6]. The composite z-score in experiment [7] was 0.741; in experiment [9], 0.224; in experiment [10], -0.0965. Besides, the z-score in experiment [8] was -0.204 (inactive).
For `C=C(C)C(=O)OCC1CN2[C@@H](CC[C@@H](C)[C@@H]2c2ccc(Br)cc2)C(=O)O1` (stereo not given in full), the composite z-score was -0.393 in experiment [1]; 0.0802 in [2]; -0.15 in experiment [3]; 0.2 in experiment [4]; 0.331 in [5]; -0.0076 in experiment [6]. In addition, the values for the composite z-score in [7], in experiment [9] and in experiment [10] were 0.546, 0.444 and -0.21, respectively. The z-score in [8] was 1.11 (inactive).
Regarding `C[C@@H](c1ccccc1)N1C(=O)[C@H]2[C@H]3[C@H](O)[C@H](O)CC(=O)[C@H]3CC[C@H]2C1=O`, the composite z-score in [1] is -0.483; in [2], 0.107; in experiment [3], -0.0878; in experiment [4], 0.443; in [5], 0.896; in experiment [6], 0.286. Besides, the composite z-score in experiment [7] is 0.477; in experiment [9] it was 0.0442; in [10], -0.0994. Besides, the z-score in experiment [8] was -0.12 (inactive).
For the molecule `CO[C@H]1COC(=O)CCC[C@@H](C)[C@H](OC)COC(=O)[C@@H]2CCCN2C(=O)CC=C[C@@H]1C`, the composite z-score is -0.442 in [1]; 2.09 in [2]; -0.294 in [3]; -0.142 in [4]; -0.164 in experiment [5]; -0.508 in experiment [6]. Moreover, the composite z-score in experiment [7] was 0.505; in experiment [9], -0.194; in experiment [10], 0.113. For the same molecule, the z-score in [8] is 0.362 (inactive).
Turning to `CO[C@H]1COC(=O)[C@@H](C)COC(=O)[C@@H](OCc2ccccc2)C=C[C@@H]1C`, the composite z-score is -0.133 in experiment [1]; -0.606 in experiment [2]; -0.121 in experiment [3]; 0.206 in experiment [4]; -0.663 in [5]; -0.297 in experiment [6]. The composite z-score in [7] was -0.546; in experiment [9] it was -0.155; in experiment [10] it was 0.0277. The z-score in experiment [8] is -0.412 (inactive).
For the molecule `CCN1C(=O)[C@H]2[C@H]3[C@H](O)[C@H](O)CC(=O)[C@H]3CC[C@H]2C1=O`, the composite z-score is -0.652 in [1]; 0.481 in experiment [2]; -0.0566 in experiment [3]; 0.39 in [4]; 0.132 in experiment [5]; 0.298 in [6]. The composite z-score in experiment [7] was 0.81; in experiment [9] it was 0.0722; in [10] it was 0.0373. Further, the z-score in [8] is 0.276 (inactive).
With `CCOC(=O)[C@H](Cc1ccccc1)NC(=O)CCC1CC(OC(=O)NCc2cccc3ccccc23)CC2(CCCC(COC(=O)NCC(c3ccccc3)c3ccccc3)O2)O1` (stereo not given in full), the composite z-score was -0.222 in experiment [1]; 0.578 in experiment [2]; -0.0753 in experiment [3]; 0.326 in experiment [4]; 0.928 in experiment [5]; 0.301 in experiment [6]. Also, the figures for the composite z-score in experiment [7], in [9] and in experiment [10] were 1.04, 0.329 and -0.169, respectively. In [8], the z-score is 0.631 (inactive).
Consider `COC(=O)[C@@H]1CC[C@H](C)[C@@H](c2ccc(C)cc2)N1C(=O)c1ccc(C=NO[C@H](C)c2cn([C@@H]3COC[C@H]3O)nn2)cc1`, for which the composite z-score in [1] is -0.591; in experiment [2] it was -0.314; in experiment [3], -0.0459; in experiment [4] it was 0.515; in experiment [5], 1.14; in experiment [6] it was 0.122. Further, the figures for the composite z-score in experiment [7], in experiment [9] and in experiment [10] were 0.972, 0.165 and -0.124, respectively. The z-score in experiment [8] is 0.191 (inactive).
With `COc1ccc(O[C@H]2C=C[C@@H](c3ccccc3)O[C@@H]2CON=C(C)CCN2CCc3nc(-c4ccccc4)c(-c4ccccc4)cc3C2)cc1`, the composite z-score in experiment [1] is -0.311; in experiment [2], 0.183; in experiment [3] it was -0.0909; in experiment [4], -0.631; in experiment [5], -0.167; in experiment [6] it was 0.617. In addition, the composite z-score is -0.0088 in experiment [7], 0.371 in [9] and 0.136 in experiment [10]. For the same molecule, the z-score in [8] is 0.282 (inactive).
With `CC[C@@H](c1ccccc1)n1c(=O)n2n(c1=O)[C@H]1[C@H](O)[C@@H]3O[C@@H]3C(=O)[C@H]1CC2`, the composite z-score in experiment [1] is -0.66; in experiment [2] it was -0.283; in experiment [3], -0.103; in [4] it was 0.335; in experiment [5] it was 0.395; in experiment [6], -0.0023. Also, the composite z-score in [7] was -0.088; in experiment [9], 0.0182; in experiment [10], 0.0373. Moreover, the z-score in [8] is 0.327 (inactive).
For the molecule `COc1ccc(O[C@H]2C=C[C@@H](c3ccccc3)O[C@@H]2CON=C(C)C)cc1`, the composite z-score in experiment [1] was 0.332; in [2], -0.0694; in [3], 0.0333; in [4], -0.531; in experiment [5], -0.286; in experiment [6], 0.112. The composite z-score in experiment [7] is -0.0241; in experiment [9], -0.195; in [10], 0.107. The z-score in experiment [8] was 0.359 (inactive).
For the molecule `CCOC(=O)[C@H](CC(C)C)NC(=O)CCC1CC(OC(=O)NCc2cccc3ccccc23)CC2(CCCC(COC(=O)NCCC(C)C)O2)O1` (stereo not given in full), the composite z-score is -0.403 in [1]; 0.141 in experiment [2]; -0.0547 in [3]; 0.176 in experiment [4]; 0.193 in experiment [5]; -0.0205 in experiment [6]. In addition, the composite z-score in [7] is 0.602; in experiment [9], -0.128; in experiment [10], 0.003. Besides, the z-score in experiment [8] was 0.164 (inactive).
Take `Cc1ccc(S(=O)(=O)n2c3ccccc3c3nnc(C(=O)c4ccccc4)nc32)cc1`: the composite z-score is -0.474 in [1]; 0.338 in experiment [2]; -0.0603 in experiment [3]; 0.316 in [4]; 0.197 in [5]; -0.457 in [6]. Further, the figures for the composite z-score in experiment [7], in experiment [9] and in experiment [10] were 0.355, 0.141 and -0.137, respectively. In [8], the z-score was 49.6 (active).
